Source: PubChem BioAssay AID488922 (Johns Hopkins Ion Channel Center, 2010)
The whole screen tested about 310,000 compounds, of which about 3,800 (1.2%) were called active. The sample holds actives, similar compounds and a random draw of the others, so the mix is not that of the screen.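 Rule for the calls: active = ratio B-score over 3 SD below the library mean, with starting fluorescence within 5 SD of its mean; inactive = the rest, inconclusive results apart.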

Biological target: Potassium channel subfamily K member 9 (Homo sapiens) (UniProt Q9NPC2)
Sequence (Q9NPC2 whole entry, looked up): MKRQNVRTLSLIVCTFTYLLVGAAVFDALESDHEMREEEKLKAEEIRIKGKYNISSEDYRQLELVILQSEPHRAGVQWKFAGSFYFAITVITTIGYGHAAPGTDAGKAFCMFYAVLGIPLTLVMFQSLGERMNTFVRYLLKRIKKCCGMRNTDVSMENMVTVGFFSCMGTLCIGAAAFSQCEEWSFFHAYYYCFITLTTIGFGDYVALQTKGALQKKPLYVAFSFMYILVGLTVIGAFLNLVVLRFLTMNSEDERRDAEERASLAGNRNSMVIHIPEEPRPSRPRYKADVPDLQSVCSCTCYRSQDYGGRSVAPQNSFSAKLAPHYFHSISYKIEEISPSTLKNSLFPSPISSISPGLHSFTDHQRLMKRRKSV
Assay: blockers of human TASK-3 (KCNK9) channel – HEK293 cells, thallium flux, primary screen (AID 488922);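 for B-score: negative B-score means less thallium flux so channel inhibition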
Conditions: HEK293 KCNK9, FluxOR thallium flux fluorescence, at 10 µM; active compounds read low

SMILES | B-score
CCOC(=O)c1cc(C(=O)Nc2ccc(S(=O)(=O)Nc3ccc(OC)cc3)cc2)nn1C | inactive
Cc1onc(-c2ccccc2Cl)c1C(=O)N(Cc1ccc(N(C)C)cc1)C(C)C | inactive
O=C(/C=C/c1ccccc1)Oc1coc(CSc2ncccn2)cc1=O | inactive
CCOc1ccc2[nH]c(=O)c(CN(Cc3nnnn3Cc3ccccc3)CC3CCCO3)cc2c1 (stereo not given) | inactive
CCCCN(C(=O)COc1ccc(NC(C)=O)cc1)C1CCS(=O)(=O)C1 (stereo not given) | inactive
COc1ccc(C2CC(c3cccs3)=NN2C(=O)CCC(=O)O)cc1OC (stereo not given) | inactive
O=C(c1cc(Cl)cc(Cl)c1)N1CCC(=O)N(C(COCc2ccccc2)Cc2ccccc2)CC1 (stereo not given) | inactive
Cc1cccc(N(C)C(=O)CN2C(=O)COc3ccc(S(=O)(=O)N4CCCCCC4)cc32)c1 | -8.26 (active)
O=C(CN1C(=O)/C(=C\c2ccccc2F)SC1=S)Nc1nc2ccccc2s1 | -7.2 (active)
CC(C)(C)NC(=O)COC(=O)c1cc(Br)ccc1Cl | inactive
COc1ccccc1-n1ccnc(SCC(=O)NC2CCCCC2)c1=O | inactive
O=C1c2ccccc2C(=O)C1c1ccccc1F | inactive
CCC1(C)Cc2c(sc3nc(SC)nc(N)c23)CO1 (stereo not given) | inactive
CCc1cccc(C)c1N(C(=O)Cn1c(CO)nc2ccccc21)C(C)COC (stereo not given) | -9.35 (active)
Cc1cc(NC(=O)CSc2nc3cc(Cl)ccc3c(=O)n2Cc2ccco2)no1 | inactive
CCOC(=O)N1CCC(NC(=O)CN2C(=O)COc3ccc(C(C)(C)C)cc32)CC1 | inactive
CCOC(=O)[C@H]1[C@H]2COc3cc(OC)ccc3[C@@H]2N2C(=O)N(c3ccc(Br)cc3)C(=O)[C@@]12C | inactive
Cc1ccc(-n2ncc3c(Nc4cccc(C(=O)O)c4)ncnc32)cc1 | inactive
Cc1nc2ccccc2c(=O)n1NC(=O)c1ccc(Cl)c([N+](=O)[O-])c1 | inactive
O=C(O)COCC(=O)NCc1csc2ccc(Cl)cc12 | inactive
COc1cnn(-c2ccc([N+](=O)[O-])cc2)c(=O)c1Cl | inactive
Cc1ccccc1NC(=O)COc1cccc2c1CCNC2=O | inactive
CC(C)CC(COCc1ccc(Cl)cc1)N1CCN(C(=O)c2ccc(C(F)(F)F)cc2)CCC1=O (stereo not given) | -8.19 (active)
O=C(O)CN1CCN(C(c2ccccc2)c2ccccc2)CC1 | inactive
Cc1ccc2c(c1)N(CC(=O)N(Cc1ccccn1)Cc1ccco1)C(=O)C(C(C)C)O2 (stereo not given) | inactive
COc1ccc(C2Nc3ccccc3C(=O)N2c2ccc(Cl)cc2)cc1Cn1cc([N+](=O)[O-])cn1 (stereo not given) | -7.96 (active)
O=C(Nc1cc(C(F)(F)F)ccc1Cl)C(=O)N1CCCCC1 | inactive
C#CC(C)(C)NC(=O)c1cnc(-c2ccccc2)nc1-c1ccccc1 | inactive
CN(C)S(=O)(=O)N1CCC(Oc2cccc(C(=O)NCCCC3CCCC3)c2)CC1 | -14.3 (active)
Cc1ccc(NS(=O)(=O)c2ccc(-c3coc(C)n3)cc2)c(C)c1 | inactive
